14 molecules from PubChem BioAssay (NCI) can be followed below.

About 83,000 compounds went through this panel and 20% of them were active in at least one assay; those are over-represented in the sample as a whole.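 Activity criterion: percent growth below 10, measured after cells in 96-well plates were exposed to a single compound concentration for 48 hours.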 Unmarked numbers belong to inactive results. Active and inactive are the calls of the source.

Some test systems named below: NCI-H23 lung; NCI-H226 lung; NCI-H322M lung; HOP-62 NSCLC; NCI-H460 lung; HOP-92 NSCLC; NCI-H522 lung; A549/ATCC NSCLC; 786-0 renal; COLO 205 colon.
Holding throughout (experiment): NCI-60 one-dose screen, 48 h (100 = growth as untreated, 0 = no growth, -100 = all killed)
Holding throughout (conditions): 10 µM unless noted

For `CC1=C(C(=O)/C=C/c2c[nH]c3ccccc23)C(c2ccccc2)NC(=S)N1` (centres undefined), the growth in the test on NCI-H23 lung was 94.5%; with NCI-H226 lung, 80.4%; with NCI-H322M lung it was 101%; in the test on HOP-62 NSCLC, 97.9%; with NCI-H460 lung, 99.6%; in the test with HOP-92 NSCLC, 90.1%. Moreover, the growth in the test on NCI-H522 lung was 89%; with A549/ATCC NSCLC, 106%; in the test with 786-0 renal, 102%; in the test with COLO 205 colon, 121%.
In the case of `CC(C)N1C(=O)/C(=C2\SC(=S)N(C(C)C)C2=O)SC1=S`, the growth was 94% in the test on NCI-H23 lung; 101% in the test with NCI-H226 lung; 94% with NCI-H322M lung; 95.5% with HOP-62 NSCLC; 101% with NCI-H460 lung; 72.3% in the test on HOP-92 NSCLC. The values for the growth with NCI-H522 lung, in the test with A549/ATCC NSCLC and in the test with COLO 205 colon were 90.6%, 93.8% and 110%, respectively.
Consider `O=C(C[n+]1cccc2ccccc21)c1ccc(O)c(O)c1`, for which the growth in the test with NCI-H23 lung was 78.5%; in the test on NCI-H226 lung, 62.1%; in the test with NCI-H322M lung it was 93.5%; in the test with HOP-62 NSCLC it was 102%; with NCI-H460 lung, 92.6%; with HOP-92 NSCLC, 73.2%. Besides, the growth is 20.9% in the test on NCI-H522 lung, 84.4% in the test with A549/ATCC NSCLC and 56.4% in the test on COLO 205 colon.
In the case of `CCOC(=O)c1cc(C(=O)c2ccc(OC)c(OC)c2)n2c1ccc1ccccc12`, the growth was 86.2% in the test on NCI-H23 lung; 80.7% with NCI-H226 lung; 101% in the test on NCI-H322M lung; 85% in the test on HOP-62 NSCLC; 99.2% in the test with NCI-H460 lung; 83.3% in the test with HOP-92 NSCLC. Besides, the growth in the test on NCI-H522 lung was 86%; with A549/ATCC NSCLC it was 98.3%; in the test with COLO 205 colon, 112%.
As to `OCc1cnc2ccccc2c1NC1CCCCCC1`, the growth with NCI-H23 lung was 77.4%; with NCI-H226 lung, 80.4%; in the test with NCI-H322M lung, 89.3%; in the test on HOP-62 NSCLC it was 95.8%; in the test on NCI-H460 lung, 93.1%; with HOP-92 NSCLC, 83.6%. For the same molecule, the growth in the test with NCI-H522 lung was 61.7%; in the test with A549/ATCC NSCLC it was 84.6%; in the test with 786-0 renal, 101%; in the test on COLO 205 colon, 110%.
On to `CCOC(=O)c1cc(C#N)n2ccc3ccccc3c12`, for which the growth is 94.7% in the test with NCI-H23 lung; 97.5% in the test with NCI-H226 lung; 98.1% in the test on NCI-H322M lung; 105% with HOP-62 NSCLC; 100% with NCI-H460 lung; 93.5% in the test with HOP-92 NSCLC. In addition, the growth is 92.2% with NCI-H522 lung, 98.8% in the test with A549/ATCC NSCLC and 112% in the test with COLO 205 colon.
With `O=C(Cn1c[n+](CC(=O)c2ccc([N+](=O)[O-])cc2)c2ccccc21)Nc1cccc2cccnc12`, the growth in the test on NCI-H23 lung is 50.9%; with NCI-H226 lung, 80.7%; in the test with NCI-H322M lung, 96%; in the test with HOP-62 NSCLC it was 95.5%; in the test on NCI-H460 lung it was 77.7%; with HOP-92 NSCLC it was 28%. Also, the growth in the test on NCI-H522 lung was 47.1%; in the test on A549/ATCC NSCLC, 14.3%; in the test on COLO 205 colon, 23.9%.
Consider `CCOC(=O)c1cc(C(=O)c2cc(OC)cc(OC)c2)n2ccc3ccccc3c12`, for which the growth is 81.5% in the test on NCI-H23 lung; 91.8% in the test with NCI-H226 lung; 91.1% in the test on NCI-H322M lung; 70.7% with HOP-62 NSCLC; 101% in the test on NCI-H460 lung; 111% with HOP-92 NSCLC. The growth with NCI-H522 lung was 83.3%; in the test on A549/ATCC NSCLC it was 77.9%; in the test on COLO 205 colon, 115%.
As to `C=CCN1C(=O)/C(=C/C(=O)OC)S/C1=N\NC(=O)c1cc2ccc1/C=C\c1ccc(cc1)/C=C\2`, the growth with NCI-H23 lung is 88.2%; in the test on NCI-H226 lung, 87.5%; in the test with NCI-H322M lung, 97.1%; with HOP-62 NSCLC, 107%; with NCI-H460 lung it was 102%; with HOP-92 NSCLC, 81.4%. The growth in the test on NCI-H522 lung is 60.7%; with A549/ATCC NSCLC it was 94.8%; in the test with 786-0 renal, 91.2%; in the test with COLO 205 colon, 110%.
Turning to `[O-][n+]1c(Cl)cc(Cl)c2ccccc21`, the growth with NCI-H23 lung was 102%; in the test on NCI-H226 lung, 104%; with NCI-H322M lung, 115%; with HOP-62 NSCLC, 103%; in the test on NCI-H460 lung, 108%; in the test on HOP-92 NSCLC, 89.4%. For the same molecule, the growth in the test on NCI-H522 lung is 104%; in the test with A549/ATCC NSCLC it was 91.9%; in the test on COLO 205 colon it was 107%.
As to `N#C/C(=C\c1ccc([N+](=O)[O-])s1)c1nc2cc(Br)ccc2s1`, the growth with NCI-H23 lung was -27.8% (active); with NCI-H226 lung it was -75.9% (active); with NCI-H322M lung it was 85.6%; in the test with HOP-62 NSCLC it was -35.5% (active); in the test on NCI-H460 lung, -26.9% (active); in the test with HOP-92 NSCLC it was -55.2% (active). For the same molecule, the growth with NCI-H522 lung was -45.4% (active); in the test on A549/ATCC NSCLC it was 5.93% (active); in the test on COLO 205 colon, -74.8% (active).
As for `Cn1ccc2c1CC1CN(Cc3ccco3)C(=O)C1C2C(=O)O` (centres undefined), the growth was 94.3% with NCI-H23 lung; 103% in the test with NCI-H226 lung; 99.3% in the test with NCI-H322M lung; 96.8% with HOP-62 NSCLC; 102% in the test on NCI-H460 lung; 99.4% in the test with HOP-92 NSCLC. The growth is 92.3% in the test on NCI-H522 lung, 98% in the test on A549/ATCC NSCLC and 117% in the test with COLO 205 colon.
Take `CCOC(=O)c1cc(C(=O)c2ccc(OC)c(OC)c2)n2ccc(/C=C/c3cc[n+](CC(=O)c4ccc(OC)c(OC)c4)cc3)cc12`: the growth in the test on NCI-H23 lung is 93.5%; in the test with NCI-H226 lung, 99.2%; in the test with NCI-H322M lung it was 99%; in the test on HOP-62 NSCLC, 101%; in the test on NCI-H460 lung it was 98.6%; with HOP-92 NSCLC, 110%. Also, the growth in the test with NCI-H522 lung is 85.5%; with A549/ATCC NSCLC, 95.9%; in the test with COLO 205 colon, 114%.
Turning to `COc1ccc(OC)c(CCn2cncc2-c2c[nH]c3ccccc23)c1`, the growth is 55.6% in the test on NCI-H23 lung; 68.3% with NCI-H226 lung; 82.8% in the test with NCI-H322M lung; 74.3% in the test with HOP-62 NSCLC; 92% in the test with NCI-H460 lung; 46.7% with HOP-92 NSCLC. For the same molecule, the growth was 71% with NCI-H522 lung, 90.8% with A549/ATCC NSCLC and 90.1% with COLO 205 colon.
